Data from PubChem BioAssay AID1347404 (Pan Lab, Icahn School of Medicine at Mount Sinai, 2020).
About 860 (0.61%) of roughly 140,000 compounds were called active. No stated cut-off is given here; in the data, active means inhibition above about 25%; inactive means the rest. The list comes from a sample in which actives are over-represented; it also holds similar structures and randomly drawn compounds.

What follows are molecules tested against E3 ubiquitin-protein ligase RBX1 (Homo sapiens) + Cullin-1 (Homo sapiens) (UniProt P62877+Q13616) (assay: inhibitors of human ROC1-CUL1 ubiquitin ligase activity (AID 1347404)). Settings: in vitro K48 di-Ub FRET, acceptor:donor ratio, 45 min; at 10 µM; hits give high values.
E3 ubiquitin-protein ligase RBX1 (Homo sapiens) + Cullin-1 (Homo sapiens), sequence (P62877 whole entry, looked up): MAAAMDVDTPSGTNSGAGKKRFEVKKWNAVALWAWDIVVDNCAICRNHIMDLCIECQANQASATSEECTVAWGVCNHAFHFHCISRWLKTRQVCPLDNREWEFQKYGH
E3 ubiquitin-protein ligase RBX1 (Homo sapiens) + Cullin-1 (Homo sapiens), sequence (Q13616 whole entry, looked up): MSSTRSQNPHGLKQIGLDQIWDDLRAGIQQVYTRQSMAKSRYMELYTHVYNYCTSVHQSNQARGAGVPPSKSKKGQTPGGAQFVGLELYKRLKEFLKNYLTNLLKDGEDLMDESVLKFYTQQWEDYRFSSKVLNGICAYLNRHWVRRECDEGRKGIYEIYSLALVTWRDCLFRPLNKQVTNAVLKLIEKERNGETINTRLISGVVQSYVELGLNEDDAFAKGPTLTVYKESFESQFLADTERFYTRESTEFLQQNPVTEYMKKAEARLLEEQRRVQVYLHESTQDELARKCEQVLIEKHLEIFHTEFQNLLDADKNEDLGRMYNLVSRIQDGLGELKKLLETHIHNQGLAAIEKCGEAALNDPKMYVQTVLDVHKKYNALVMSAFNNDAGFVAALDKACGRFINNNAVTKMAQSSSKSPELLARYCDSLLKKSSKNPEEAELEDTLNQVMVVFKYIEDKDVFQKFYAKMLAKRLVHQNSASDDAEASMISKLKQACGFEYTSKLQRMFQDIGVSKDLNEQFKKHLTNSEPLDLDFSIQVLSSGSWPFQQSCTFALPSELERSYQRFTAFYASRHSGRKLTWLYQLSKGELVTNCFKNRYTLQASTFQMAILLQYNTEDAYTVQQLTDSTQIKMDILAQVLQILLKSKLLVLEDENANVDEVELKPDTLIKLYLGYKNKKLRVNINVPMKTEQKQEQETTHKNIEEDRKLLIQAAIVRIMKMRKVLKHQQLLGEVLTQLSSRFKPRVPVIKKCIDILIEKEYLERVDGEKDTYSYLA
For `Cc1ccc(-c2csc(NNC(=O)c3ccccc3)n2)cc1`, the inhibition was -5.78% (inactive). In the case of `CC(=O)Nc1ccc(OC(=O)c2cccc(C)c2)cc1`, the inhibition is reported as -0.55% (inactive). With `Cc1ccc(C2Oc3ccccc3C3CC(c4cccs4)=NN32)o1` (configuration not stated) the inhibition was 0.171% (inactive). For `CC(=O)Nc1cc(C)ccc1[N+](=O)[O-]`, the inhibition was -2.27% (inactive). `CCN=C1CC=C(Br)C=C(C(=O)/C=C/c2ccccc2OC)C1=O` was tested, and the inhibition was 101% (active). In the case of `COc1ccc(C(=O)CC=Nc2ccc(Oc3ccccc3Cl)cc2)cc1OC`, the inhibition is reported as 11.3% (inactive). With `Cc1ccc(-n2c(C)cc(/C=C3/C(=O)NC(=S)N(c4ccc(Br)cc4)C3=O)c2C)cc1` the inhibition was -0.744% (inactive). For `Cc1ccc(C2=NC(=O)OC2(C)C)c(C)c1`, the inhibition was 2.99% (inactive). `O=C([O-])c1ccc(C[n+]2c3ccccc3n3nc4c(cc32)c2cccc3cccc4c32)cc1` was tested, and the inhibition was -16.8% (inactive). With `Cc1ccc(N2C(=O)c3ccccc3NC2c2ccc(OCc3ccccc3)cc2)cc1` (configuration not stated) the inhibition was 8.59% (inactive). In the case of `CNCC#CCOc1ccccc1C(C)(C)C`, the inhibition is reported as -2.15% (inactive). `COc1cc(C2C3=C(CCCC3=O)OC3=C2C(=O)CCC3)ccc1OCC(=O)Nc1ccccc1` was tested, and the inhibition was -1.19% (inactive). In the case of `N=C1/C(=C/c2cccc(OC(=O)c3ccc(Cl)cc3)c2)C(=O)N=C2SC(c3cccs3)=NN12`, the inhibition is reported as 49.6% (active). `CC1(C)N=C(SCc2ccccc2Cl)c2ccccc2N1` was tested, and the inhibition was -9.73% (inactive). With `CCC(NC1CCN(c2nc(C)c3cc(C)c(C)cc3n2)CC1)c1ccncc1` (configuration not stated) the inhibition was 57.6% (active). For `COC(=O)c1cc2ccccc2n1C`, the inhibition was -2.5% (inactive). `Cc1ccc(N=C2S/C(=C\c3cc(Cl)ccc3O)C(=O)N2C)cc1C` was tested, and the inhibition was -0.425% (inactive). For `O=C(Nc1cccc(Cl)c1)C(=S)NCc1ccco1`, the inhibition was 3.18% (inactive). With `Cc1cnc(Sc2nccn2C)c([N+](=O)[O-])c1` the inhibition was -1.03% (inactive). For `Cc1[nH]c2ccccc2c1C(c1cccnc1)N1CCN(c2ccc(F)cc2)CC1` (configuration not stated), the inhibition was 2.08% (inactive). `Cc1ccc(N=C/C=C/c2ccc([N+](=O)[O-])cc2)cc1` was tested, and the inhibition was 6.74% (inactive). `O=C(COC(=O)c1cc(Cl)c(Cl)cc1C(=O)OCC(=O)c1ccccc1)c1ccccc1` was tested, and the inhibition was 7.68% (inactive).
